Compounds with a hit are over-represented: about 2.2% of the library has one in this group of screens.
TGFb SMAD3 inh: TGF-b pathway inhibition; HepG2 CAGA-GFP TGF-b/SMAD3 reporter, GFP fluorescence, 18 h; TGF-beta stimulated, 500 pg/mL final; Potency, µM (series often up to 46.1 µM), for inactives: top-dose activity, negative = inhibition, actives largely listed as inhibitors; hit rate 1.2% among 410,000; note: potency is the fitted concentration of half-maximal effect; % is set by controls: 0 for no effect and ±100 for the full control effect; nearly all actives have a fitted effect of over 65% in size
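Read-out: total well GFP (ex488/em500-530) summed from mean per-cell fluorescence. Cells: HEPG2 CAGA-GFP, 1% FBS DMEM, 18 h at 37 degrees C with 500 pg/mL final TGF-beta. Unstimulated wells served as the full-inhibition control; stimulated DMSO wells = 0%.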
ATXN viability: cell viability loss in ATXN counter-screen. S2 cells (HEK-293 line with an ATXN2-luciferase reporter) viability, CellTiter-Fluor protease fluorescence, 24 h. Potency, µM (top dose mostly 56.7 µM), hits mostly cytotoxic. hit rate 0.49% among 400,000; note: potency is the fitted concentration of half-maximal effect; nearly all actives have a fitted effect of over 40% in size
HepG2 tox: counter-screen for TGF-b inhibitors: cytotoxicity in HepG2 cells. hit rate 0.76% among 410,000. Potency, µM (highest dose often 46.1 µM), inactives show at the top dose activity change, negative = cytotoxicity, most hits filed as cytotoxic. HepG2 CAGA-GFP viability, ATP luminescence, 18 h; note: potency is the fitted concentration of half-maximal effect
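HepG2 CAGA-GFP cells (1000/well, DMEM with 1% FBS) received compound, then TGF-beta at 500 pg/mL final, and were incubated 18 hours at 37 degrees C. Viability was read by CellTiter-Glo luminescence. Media-only wells were set as complete cell-killing and DMSO as no toxicity.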
mIDH1 inhibitor: inhibitors of human mutant IDH1 R132H | AID 602179 | IDH1-R132H enzyme, NADPH consumption, diaphorase/resazurin fluorescence | hit rate 0.093% among 390,000 | O75874 | Potency, µM (titrated, usually from 76.6 µM), for the others: at the highest dose activity change, negative = inhibition, actives largely listed as inhibitors; note: potency is the fitted concentration of half-maximal effect; % is set by controls: 0 for no effect and ±100 for the full control effect; nearly all actives have a fitted effect of over 65% in size
Target sequence (O75874 whole entry R132H, stated change not applied): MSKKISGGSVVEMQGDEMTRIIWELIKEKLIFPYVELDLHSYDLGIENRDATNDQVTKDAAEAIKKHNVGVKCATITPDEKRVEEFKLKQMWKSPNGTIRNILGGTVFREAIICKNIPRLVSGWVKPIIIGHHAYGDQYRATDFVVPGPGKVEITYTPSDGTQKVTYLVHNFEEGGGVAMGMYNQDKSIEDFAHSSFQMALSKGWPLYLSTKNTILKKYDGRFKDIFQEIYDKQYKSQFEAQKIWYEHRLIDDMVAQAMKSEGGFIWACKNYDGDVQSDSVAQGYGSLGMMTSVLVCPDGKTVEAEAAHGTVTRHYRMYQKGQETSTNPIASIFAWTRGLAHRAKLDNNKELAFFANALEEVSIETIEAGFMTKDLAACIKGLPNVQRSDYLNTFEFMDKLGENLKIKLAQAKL
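IDH1-R132H (0.5 ug/mL dispensed) in pH 7.5 Tris buffer was preincubated 30 min with compound, then given a substrate mix of 0.016 mM NADPH and 2 mM alpha-KG for 80 min at room temperature; remaining NADPH was read by diaphorase/resazurin fluorescence.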
LDHA block: blocks human lactate dehydrogenase A; purified LDHA, NADH/diaphorase-resazurin fluorescence; hits give low values; activity change, % (values are at about 110 or 230 µM); AID 1347041; P00338; hit rate 0.15% among 480,000; in the data active = activity change below about -30%; inconclusive = mostly about -25% to -30%;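 note: plate controls were DMSO wells for no effect and wells without enzyme for full effect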
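Remaining NADH was detected by diaphorase (0.133 mg/mL) converting 37 µM resazurin to fluorescent resorufin, read at 0 and 20 minutes. The preceding 5-minute room-temperature reaction used 2 nM LDHA, 0.2 mM sodium pyruvate and 0.06 mM NADH at pH 7.4.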
ATXN2 expr inh: reduces ATXN2 reporter expression in HEK-293 cells | HEK-293 ATXN2-luciferase reporter, luminescence, 24 h | Potency, µM (highest dose often 57 µM), inactives show at the highest dose activity change, negative = inhibition, usual class: inhibitors | hit rate 0.72% among 360,000 | AID 1745845; note: potency is the fitted concentration of half-maximal effect; % is set by controls: 0 for no effect and ±100 for the full control effect; nearly all actives have a fitted effect of over 55% in size
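qHTS (up to 57 uM final) was run with 24 h compound exposure of reporter cells at 37 °C. Each well was multiplexed: SteadyGlo luminescence measured ATXN2-luciferase expression after a fluorogenic Gly-Phe-AFC viability readout (25 uM final).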
The depositor's hits bear a star. Unless noted, calls come from the whole dose curve; as a rule, active = well fitted curve in the direction sought with a large enough effect; inconclusive = small, poorly fitted or top-dose-only effect, or another doubt; inactive = no such curve, though single readings can be large; an effect the other way counts as inactive or inconclusive.

C(=N\n1cnnc1)/c1cn(Cc2ccccc2)c2ccccc12 was read as TGFb SMAD3 inh 12.6µM*, ATXN viability inactive, HepG2 tox -74.3%, mIDH1 inhibitor 6.5%, LDHA block 2.7 and ATXN2 expr inh -16.2%.
`O=C1NC2CCCCC2C(=O)N1OS(=O)(=O)c1ccccc1` (centres undefined) gave TGFb SMAD3 inh 0.0%, ATXN viability 15.8µM*, HepG2 tox -23.8%, mIDH1 inhibitor 3.3%, LDHA block -5.3 and ATXN2 expr inh inconclusive.
Screening COc1ccc(C(C[N+](=O)[O-])C2(c3ccc(OC)c(OC)c3)C(=O)c3ccccc3C2=O)cc1 (centres undefined) returned TGFb SMAD3 inh inconclusive, ATXN viability inactive, HepG2 tox 17.8µM*, mIDH1 inhibitor 8.7%, LDHA block 1.8 and ATXN2 expr inh 2.3%.
Cc1occc1C(=O)N1CCN(c2ccc([N+](=O)[O-])cc2)CC1 was read as TGFb SMAD3 inh -8.2%, ATXN viability inactive, HepG2 tox -0.3%, mIDH1 inhibitor 0.0%, LDHA block 0.3 and ATXN2 expr inh -21.5%.
Screening CCCOc1ccc(CC2C(=O)Nc3ccc(Br)cc32)cc1 (centres undefined) returned TGFb SMAD3 inh 11.2µM*, ATXN viability inconclusive, HepG2 tox -95.1%, mIDH1 inhibitor 25.5%, LDHA block 0.4 and ATXN2 expr inh -23.7%.
`C[n+]1ccc(/C=C/c2ccccc2O)c2ccccc21` gave TGFb SMAD3 inh -9.9%, ATXN viability inconclusive, HepG2 tox 0.0%, mIDH1 inhibitor 10.3%, LDHA block 1.2 and ATXN2 expr inh -30.7%.
For COc1ccccc1CNc1nc(Nc2ccccc2-n2cccn2)c2sccc2n1 the results were TGFb SMAD3 inh inconclusive, ATXN viability 15.8µM*, HepG2 tox -33.3%, LDHA block -3.6 and ATXN2 expr inh 0.0%.
CC(C)C[C@H](NC(=O)c1[nH]cnc1C(=O)N[C@@H](Cc1ccccc1)C(=O)OCc1ccccc1)C(=O)OC(C)(C)C was read as TGFb SMAD3 inh inconclusive, ATXN viability inactive, HepG2 tox -4.2%, mIDH1 inhibitor -8.0%, LDHA block 1.4 and ATXN2 expr inh -30.1%.
`Cc1cccc(-c2nc(CN3CCCC(C(=O)NC4CCCCC4)C3)c(C)o2)c1` (centres undefined) gave TGFb SMAD3 inh inconclusive, ATXN viability inactive, HepG2 tox -18.7%, mIDH1 inhibitor 1.5%, LDHA block -4.8 and ATXN2 expr inh -8.2%.
CN(CC(=O)C(C(N)=O)c1ccccc1)c1ccccc1 (centres undefined) was read as TGFb SMAD3 inh 3.9%, ATXN viability inactive, HepG2 tox -15.4%, mIDH1 inhibitor 9.7% and LDHA block 4.4.
Screening O=C1CC(N2CCN(S(=O)(=O)c3ccccc3F)CC2)C(=O)N1c1ccccc1F (centres undefined) returned TGFb SMAD3 inh 2.3%, ATXN viability inactive, HepG2 tox 17.9%, mIDH1 inhibitor 2.9%, LDHA block -34.9* and ATXN2 expr inh -2.2%.
For COc1cc2nc(-c3cc(F)ccc3O)nc(N[C@@H]3CNC[C@@H]3C(C)(C)O)c2cc1OC the results were ATXN2 expr inh 21.7µM*.
Screening CCOC(=O)c1c(NC(C)=O)sc2c(O)c(CN3CCN(CC)CC3)ccc12 returned TGFb SMAD3 inh inconclusive, ATXN viability inconclusive, HepG2 tox 11.2µM*, mIDH1 inhibitor 2.7%, LDHA block 22.5 and ATXN2 expr inh 13.6%.
NS(=O)(=O)c1ccc(N=Nc2nc3[nH]cnc(=S)c3[nH]2)cc1 was read as TGFb SMAD3 inh inconclusive, HepG2 tox -41.7% and LDHA block 0.0.
CC(C)c1nc(N2CCN(C(=O)C(=O)N3CCOCC3)CC2)c(C#N)c2c1CCCC2 was read as LDHA block -3.5.
Screening Cc1ccc(NC(=O)C2(C)CCN2C(=O)c2ccccc2CCc2ccccc2)cc1C (centres undefined) returned TGFb SMAD3 inh 1.7%, ATXN viability inactive, HepG2 tox -23.1%, LDHA block 1.1 and ATXN2 expr inh -33.3%.
